Screens from PubChem.
HT1080 IDH1KD tx: toxicity to HT-1080 IDH1 knockdown cells (counter line). HT-1080 IDH1 knockdown viability, ATP luminescence, 48 h. Potency, µM (doses to about 46.1 µM), inactives show at the highest dose activity, negative = toxicity, most hits filed as cytotoxic. 2% of 360,000 active. AID 686971;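 further: potency means the concentration at half of the fitted maximal effect; 0% = DMSO wells and -100% = cell-free medium wells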
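Luminescent ATP read-out (CellTiter-Glo, 10 min at room temperature) after 48 h compound exposure at 37 °C gave viability of IDH1-knockdown HT-1080 cells. Activity was normalised to DMSO and cell-free wells, then fitted as concentration-response curves.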
HT1080-NT tox: kills 2HG-producing HT-1080-NT fibrosarcoma cells; HT-1080-NT fibrosarcoma viability, CellTiter-Glo ATP luminescence, 48 h; Potency, µM (titrated, usually from 46.1 µM), for inactives: at the top dose activity, negative = less viability, usual class: cytotoxic; 1.6% of 360,000 active; AID 686970;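 further: NT is the 2HG producing partner of a matched IDH1 knockdown line; potency means the concentration at half of the fitted maximal effect; 0% = DMSO-treated cells and -100% = media-only wells without cells; nearly all actives have a fitted effect of over 55% in size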
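Read-out is CellTiter-Glo luminescence after 10 minutes at room temperature, following 48 hours' compound treatment of HT-1080-NT cells (750 cells/well, RPMI, 5% FBS, 37 degrees C).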
DT40 TDP1 no CPT: qHTS for Inhibitors of human tyrosyl-DNA phosphodiesterase 1 (TDP1): qHTS in cells in absence of CPT; DT40 Tdp1-/- hTDP1 cells, no CPT, ATP luminescence, 48 h; Potency, µM (top dose mostly 46.2 µM), for inactives: at the top dose activity change, negative = growth inhibition, actives largely listed as inhibitors; 15% of 420,000 active; further: potency means the concentration at half of the fitted maximal effect; nearly all actives have a fitted effect of over 55% in size
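Compound effects on proliferation are scored in DT40 Tdp1-/-;hTDP1 cells in the absence of CPT. ATP levels (CellTiter-Glo luminescence) are recorded after a ≥48 hr, 37 °C incubation.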
ALOX12 inh: ALOX12 (human) lipoxygenase inhibition; P18054; purified 12hLO, xylenol orange hydroperoxide absorbance; Potency, µM (highest dose often 108 µM), for inactives: at the highest dose activity change, negative = inhibition, actives largely listed as inhibitors; 1.1% of 580,000 active; AID 1671190; further: potency means the concentration at half of the fitted maximal effect
Target sequence (P18054 whole entry, looked up): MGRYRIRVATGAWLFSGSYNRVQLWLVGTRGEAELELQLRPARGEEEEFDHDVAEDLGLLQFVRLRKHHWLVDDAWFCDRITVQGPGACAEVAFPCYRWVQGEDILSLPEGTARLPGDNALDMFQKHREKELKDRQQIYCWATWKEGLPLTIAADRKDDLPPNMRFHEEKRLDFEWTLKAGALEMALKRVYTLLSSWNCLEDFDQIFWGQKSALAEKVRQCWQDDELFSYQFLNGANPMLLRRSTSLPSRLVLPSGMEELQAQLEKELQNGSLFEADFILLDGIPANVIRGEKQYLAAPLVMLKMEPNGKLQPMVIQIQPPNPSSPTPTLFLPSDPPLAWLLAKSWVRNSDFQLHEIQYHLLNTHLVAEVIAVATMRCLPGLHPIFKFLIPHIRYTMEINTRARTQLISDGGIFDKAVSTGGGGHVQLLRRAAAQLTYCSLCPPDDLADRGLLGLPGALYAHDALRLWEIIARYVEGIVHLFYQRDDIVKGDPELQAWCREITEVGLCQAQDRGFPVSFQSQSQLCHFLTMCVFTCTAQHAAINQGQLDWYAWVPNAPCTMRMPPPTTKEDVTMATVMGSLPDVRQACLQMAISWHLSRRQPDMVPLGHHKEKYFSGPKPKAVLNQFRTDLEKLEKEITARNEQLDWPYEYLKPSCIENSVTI
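Purified human 12hLO at 150 nM in 25 mM Hepes, 0.01% Triton X-100, pH 7.0, preincubated 15 min at room temperature with compound. Reaction started with 40 uM arachidonic acid, 30 min at room temperature. Hydroperoxide measured by Fe-xylenol orange, 573/405 nm absorbance ratio.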
DT40 TDP1 CPT: growth inhibition of DT40 Tdp1-/-;hTDP1 cells with camptothecin (screen for TDP1 inhibitors). chicken DT40 Tdp1-/-;hTDP1 cells + 20 nM CPT, ATP luminescence, 48 h. Potency, µM (highest dose often 46.2 µM), for inactives: at the highest dose activity change, negative = growth inhibition, actives largely listed as inhibitors. AID 686979. 12% of 420,000 active; further: potency means the concentration at half of the fitted maximal effect; nearly all actives have a fitted effect of over 55% in size
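Chicken DT40 Tdp1-/- cells complemented with human TDP1, 400 cells/well, exposed to compounds plus 20 nM camptothecin for at least 48 h at 37 C; viability read as ATP content by CellTiter-Glo luminescence.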
IL1B secr inh: blocks inflammasome-driven IL-1 beta release; THP-1 LPS/ATP IL-1B secretion, AlphaLISA, 16 h; stronger effect = lower value; 4.7% of 360,000 active; activity change, % at 57.5 µM; in the data active means activity change below about -50%; inconclusive means mostly about -30% to -49%
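THP-1 cells pretreated 1 hr with compounds (up to 57.5 uM final), then stimulated with LPS (250 ng/mL final) plus ATP (1.25 mM final); secreted IL-1B measured by AlphaLISA after 16 hr, decreased signal indicating inhibition.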
Active calls of the source: *; [ ] = remark or other dose. The full list was thinned out, with hits kept by preference. Unless noted, the call rests on the fitted dose curve; in most records, active means well fitted curve in the direction sought with a large enough effect; inconclusive means small, poorly fitted or top-dose-only effect, or another doubt; inactive means no such curve, though single readings can be large; an effect the other way counts as inactive or inconclusive. Unless noted, on the % scale 0 is the no-effect control and ±100 the full control effect.

What do the screens show for `O=C(CN1CCN(C(=O)CCc2ncc(-c3c(F)cccc3F)o2)CC1)Nc1ccccc1Cl`?
ALOX12 inh: 22.7%

Results for COc1cc(NC(=O)Cn2c(=O)n(CC(=O)NCCc3ccc(OC)c(OC)c3)c(=O)c3sccc32)cc(OC)c1 ?
DT40 TDP1 no CPT: -26.3%; ALOX12 inh: inconclusive; DT40 TDP1 CPT: -28.8%

Results for CCn1c(SCC(=O)Nc2ccccc2C(=O)OC)nnc1-c1ccoc1C ?
HT1080 IDH1KD tx: -1.7%; HT1080-NT tox: -3.9%; DT40 TDP1 no CPT: 29.1µM*; ALOX12 inh: inconclusive; DT40 TDP1 CPT: -28.8%; IL1B secr inh: 4.2

How did COc1ccccc1NC(=O)Nc1nc(CC(=O)NC2CCCCCC2)cs1 do in these assays?
ALOX12 inh: 17.0%

Results for CCCCNC(=O)C1CCN(Cc2nc(-c3ccc(OC)c(OC)c3)oc2C)CC1 ?
DT40 TDP1 no CPT: -24.1%; ALOX12 inh: inconclusive; DT40 TDP1 CPT: -10.6%

What do the screens show for `CCC1CN(S(=O)(=O)c2ccc3c(c2)NC(=O)CC(=O)N3)c2cc(Cl)ccc2O1` (configuration not stated)?
HT1080 IDH1KD tx: -19.4%; HT1080-NT tox: -18.8%; DT40 TDP1 no CPT: 20.6µM*; ALOX12 inh: -5.2%; DT40 TDP1 CPT: 16.4µM*; IL1B secr inh: 55.0

Results for CC(C)CCNc1nc2c([nH]1)c(=O)n(C)c(=O)n2C ?
ALOX12 inh: 3.7%

How did CCc1ccccc1NC(=O)C(CC)Sc1nc2cc3c(cc2c(=O)n1Cc1ccco1)OCO3 (configuration not stated) do in these assays?
HT1080 IDH1KD tx: -1.6%; HT1080-NT tox: -2.9%; DT40 TDP1 no CPT: inconclusive; ALOX12 inh: -4.2%; DT40 TDP1 CPT: 16.4µM*; IL1B secr inh: 6.7

How did Cc1ccc(S(=O)(=O)N2CC3(O)CN(C(=O)OC(C)C)N(C(=O)OC(C)C)CC3(OC(=O)NC3CC3)C2)cc1 (configuration not stated) do in these assays?
HT1080 IDH1KD tx: 17.8%; HT1080-NT tox: 13.4%; DT40 TDP1 no CPT: inconclusive; ALOX12 inh: -7.5%; DT40 TDP1 CPT: inconclusive; IL1B secr inh: -21.0

Results for Cc1cc(C)nc(S[C@H]2C[C@@H](C(=O)N3CCN(c4ccccc4F)CC3)N(Cc3ccccc3C(F)(F)F)C2)n1 ?
DT40 TDP1 no CPT: inconclusive; ALOX12 inh: -15.2%; DT40 TDP1 CPT: inconclusive

What do the screens show for `Cc1ccc([N+](=O)[O-])cc1N/C=C/C(=O)c1ccco1`?
HT1080 IDH1KD tx: inconclusive; HT1080-NT tox: inconclusive; DT40 TDP1 no CPT: 20.6µM*; ALOX12 inh: 13.6%; DT40 TDP1 CPT: inconclusive; IL1B secr inh: 4.9

How did CC(Sc1nnc(Nc2ccccc2)s1)C(=O)NC1CCCc2ccccc21 (configuration not stated) do in these assays?
HT1080 IDH1KD tx: -1.0%; HT1080-NT tox: -2.6%; DT40 TDP1 no CPT: 23.1µM*; ALOX12 inh: inconclusive; DT40 TDP1 CPT: inconclusive; IL1B secr inh: -5.0

What do the screens show for `Cc1ccccc1-n1c(SCc2cc(=O)n3ccccc3n2)nc2[nH]ncc2c1=O`?
HT1080 IDH1KD tx: -15.8%; HT1080-NT tox: -13.2%; DT40 TDP1 no CPT: -27.3%; ALOX12 inh: 435.5%; DT40 TDP1 CPT: inconclusive; IL1B secr inh: -0.2

Results for CCOC(=O)Nc1ccc2nc(Sc3ccc(Cl)cc3)sc2c1 ?
HT1080 IDH1KD tx: inconclusive; HT1080-NT tox: inconclusive; DT40 TDP1 no CPT: 5.8µM*; ALOX12 inh: inconclusive; DT40 TDP1 CPT: 5.8µM*; IL1B secr inh: 42.7

What do the screens show for `COc1ccc(C(=O)c2[nH]c(N)c(C(=O)c3c[nH]c4ccccc34)c2-c2ccc(F)c(OC)c2)cc1`?
ALOX12 inh: -20.5%

Results for CCc1ccc2[nH]c(=O)c(C3C(C#N)=C(N)Oc4c3ccc3cccnc43)cc2c1 (configuration not stated) ?
HT1080 IDH1KD tx: inconclusive; HT1080-NT tox: inconclusive; DT40 TDP1 no CPT: 8.2µM*; ALOX12 inh: -29.7%; DT40 TDP1 CPT: 11.6µM*; IL1B secr inh: 99.0

What do the screens show for `Cc1ccc(-c2csc(NC(=O)c3cccc(S(=O)(=O)N4CCN(C)CC4)c3)n2)cc1`?
HT1080 IDH1KD tx: -10.4%; HT1080-NT tox: -8.2%; DT40 TDP1 no CPT: 18.4µM*; ALOX12 inh: 0.0%; DT40 TDP1 CPT: inconclusive; IL1B secr inh: 14.8

How did COc1cc(NC(=O)CCc2c(C)nn(-c3ccc4nnc(C)n4n3)c2C)cc(OC)c1OC do in these assays?
DT40 TDP1 no CPT: -17.9%; ALOX12 inh: -21.7%; DT40 TDP1 CPT: inconclusive

Results for Cc1c(C(=O)OCc2ccccc2)[nH]c2c1C(=O)CC(c1ccc(N(C)C)cc1)C2 (configuration not stated) ?
DT40 TDP1 no CPT: -18.4%; ALOX12 inh: -9.1%; DT40 TDP1 CPT: inconclusive

How did Cc1ccccc1/C=C/C1=NCCN1 do in these assays?
HT1080 IDH1KD tx: -0.3%; HT1080-NT tox: 0.0%; DT40 TDP1 no CPT: -0.2%; ALOX12 inh: inconclusive; DT40 TDP1 CPT: -14.0%; IL1B secr inh: -91.8*

What do the screens show for `CCc1ccc(/C=N/NC(=O)c2cc(-c3ccccc3OC)nc3ccccc23)s1`?
HT1080 IDH1KD tx: -10.1%; HT1080-NT tox: -14.2%; DT40 TDP1 no CPT: 11.6µM*; ALOX12 inh: 0.0%; DT40 TDP1 CPT: 4.11µM*; IL1B secr inh: -6.0

What do the screens show for `Oc1ccccc1C1C=C(c2ccc3c(c2)OCO3)NC(c2ccc(Br)cc2)N1` (configuration not stated)?
DT40 TDP1 no CPT: 11.2µM*; DT40 TDP1 CPT: 11.2µM*

What do the screens show for `COC(=O)c1cccc(Nc2cc(C)n(-c3cccc(C(=O)OC)c3)c(=O)c2)c1`?
ALOX12 inh: 8.9%

Results for Cc1ccc(O)c(C(=O)CC(=O)c2ccc(C(C)(C)C)cc2)c1 ?
HT1080 IDH1KD tx: -3.9%; HT1080-NT tox: -21.9%; DT40 TDP1 no CPT: 4.61µM*; ALOX12 inh: 16.8%; DT40 TDP1 CPT: 7.31µM*; IL1B secr inh: 30.7
